# Source: PubChem BioAssay (NCATS)
# Records with an inconclusive call do not appear. Values without a mark were called inactive. Calls come from the whole dose curve; as a rule, active = well fitted inhibition curve with a large enough effect; inconclusive = small, poorly fitted or top-dose-only effect; inactive = flat fitted curve, though single readings scatter.
# Tested on: Zika virus NS2B-NS3 protease
# Test: Primary screen GU AMC qHTS for Zika virus inhibitors (AID 1347154);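 note: 0% = no-inhibitor control and -100% = no-enzyme control; nearly all actives have a fitted effect of over 70% in size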
# Details: Zika NS2B-NS3 unlinked protease, AMC fluorogenic substrate; series mostly up to 54.1 µM; activity change, negative = inhibition: at the top concentration
# Procedure, shortened: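 Unlinked Zika NS2B hydrophilic domain/NS3 protease domain noncovalent complex (25 nM final) in 10 mM Tris-HCl pH 8.0, 0.01% Tween 20, with AMC peptide substrate. Fluorescence (ex 340, em 450 nm) change over 15 min, room temperature; percent inhibition fitted to 4-parameter Hill equation.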
row,SMILES,"activity change, negative = inhibition [%]"
1,CCCCOC(=O)c1ccc(N)cc1,0.602
2,CC(C)=CCC[C@@](C)(O)[C@H]1CC=C(C)CC1,0.714
3,COC(=O)c1ccc(O)cc1,0.569
4,NS(=O)(=O)c1cc2c(cc1C(F)(F)F)NCNS2(=O)=O,-9.75
5,CC(=O)N[C@@H](CC(C)C)C(=O)O,-1.25
6,O=C(c1ccccc1)C(O)c1ccccc1 (configuration not stated),-3.72
7,Cn1c(=O)c2c(ncn2CCO)n(C)c1=O,-0.325
8,C/C(=C(\CCO)SS/C(CCO)=C(\C)N(C=O)Cc1cnc(C)nc1N)N(C=O)Cc1cnc(C)nc1N,2.62
9,O=C(O)C(S)C(S)C(=O)O (configuration not stated),-3.88
10,CC1(C)S[C@@H]2[C@H](N=CN3CCCCCC3)C(=O)N2[C@H]1C(=O)O,6.58
11,COc1ccc(-c2cc(=O)c3c(O)cc(O[C@@H]4O[C@H](CO[C@@H]5O[C@@H](C)[C@H](O)[C@@H](O)[C@H]5O)[C@@H](O)[C@H](O)[C@H]4O)cc3o2)cc1O,-8.67
12,CCCCCC(C)N (configuration not stated),-2.31
13,CC[N+](CC)(CC(=O)Nc1c(C)cccc1C)Cc1ccccc1,-5.06
14,C/C=C/C(=O)N(CC)c1ccccc1C,1.69
15,OCCN1C[C@H](O)[C@@H](O)[C@H](O)[C@H]1CO,0.804
16,Cc1cccc(Nc2ccccc2C(=O)O)c1C,-2.51
17,C[n+]1ccccc1/C=N/O,-0.102
18,O=C(O)CCC(=O)O,2.01
19,COc1nccnc1NS(=O)(=O)c1ccc(N)cc1,3.5
20,O=C(O)Cc1ccc(CCNS(=O)(=O)c2ccc(Cl)cc2)cc1,-0.329
21,CN1C(=O)CC(c2ccccc2)C1=O (configuration not stated),4.02
22,CN1CCN(C(=O)C2CCCCC2)CC1,-5.2
